Bioassay records deposited in PubChem by several laboratories.
The list is not random: actives were taken first. Their share in the collection is about 4.2%.
NALP3 yeast inh: NALP3 inflammasome inhibitors in reconstituted yeast, primary screen, luminescence, uHTS | AID 2825, 2010 | inhibition, % at 10 µM | 330,000 tested, 0.39% active | Yeast reconstituted NLRP3/ASC/caspase-1, beta-gal luminescence, 24 h;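 active means inhibition of 50% or more; inactive means inhibition below 50%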
tim23-1 inh: growth inhibitors of tim23-1 mutant yeast, primary screen, luminescence, uHTS. S. cerevisiae tim23-1 growth, BacTiter-Glo luminescence, 24 h. inhibition, % at 20 µM. 330,000 tested, 1.3% active;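 active means growth inhibition of the mutant yeast at or above 50%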;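 further: temperature-sensitive mutant grown at 25 °C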
TIM10 inh: growth inhibitors of isogenic TIM10 control yeast, primary screen, counter-screen for tim10-1 yeast inhibitor project, luminescence, uHTS | inhibition, % at 10 µM | S. cerevisiae TIM10 strain growth, BacTiter-Glo luminescence, 24 h | 330,000 tested, 1.4% active;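 active means inhibition of 40% or more at the single tested concentration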;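 further: wild-type TIM10 isogenic control strain grown at permissive 25 °C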
PfHsp90 set2: growth inhibition of PfHsp90-expressing yeast, primary screen, antimalarial PfHsp90 inhibitor project, S. cerevisiae, BacTiter-Glo luminescence, single point, set 2; BacTiter-Glo ATP, 48 h; yeast lacking PDR1 and PDR3 efflux regulators; inhibition, % at 9.4 µM; 310,000 tested, 0.32% active;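 active means every replicate shows inhibition above about 80%, whatever the replicate mean, limit read from the data; inconclusive means mean inhibition reaches the set limit but some replicate falls short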
NALP1 inh: NALP1 inflammasome inhibitors in reconstituted yeast, colorimetric, S. cerevisiae, triplicate retest. S. cerevisiae NALP1/ASC/caspase-1 growth, X-gal OD620, 72 h. inhibition, % at 10 µM. 280,000 tested, 0.61% active. AID 2071, 2009; in the data active means inhibition mostly above about 24%, no sharp cut-off; inactive means mostly below about 32%
tim10-1 inh: growth inhibitors of tim10-1 mutant yeast, primary screen, luminescence, uHTS; 330,000 tested, 2.2% active; S. cerevisiae tim10-1 ts strain growth, BacTiter-Glo, 24 h; AID 463190, 2010; inhibition, % at 20 µM;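 active means inhibition of at least 40%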;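 further: mutant grown at 25 °C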
tim10 confirm: growth inhibitors of wild-type TIM10 yeast, confirmation, counter-screen for tim10-1 synthetic lethality project, single concentration, luminescence, S. cerevisiae; inhibition, % at 10 µM; S. cerevisiae tim10 strain growth, BacTiter-Glo luminescence, 24 h; 4,600 tested, 63% active; shares compounds with TIM10 inh;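 active means inhibition of yeast growth at or above a set limit in either of two replicates at 10 µM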; further: this counterscreen used the strain with wild-type TIM10
A number is an active result; - = inactive; ? = inconclusive; . = no result given.

SMILES | NALP3 yeast inh | tim23-1 inh | TIM10 inh | PfHsp90 set2 | NALP1 inh | tim10-1 inh | tim10 confirm
Cc1noc(C)c1NC(=O)N(C)C[C@H]1Oc2ccc(NC(=O)Nc3ccccc3)cc2C(=O)N([C@H](C)CO)C[C@@H]1C | - | - | - | - | . | - | .
O=C(COc1ccccc1)Nc1ccc(S(=O)(=O)N2CCCCCC2)cc1 | - | - | 71.1 | - | - | - | 59.7
Cn1c(=O)c2c(-c3ccccc3)n3c4ccccc4ncc3c2n(C)c1=O | - | - | 41.8 | . | . | - | -
CCOC(=O)COn1c(=O)c(-c2cccs2)[n+]([O-])c2ccccc21 | - | - | 41.8 | - | - | - | -
COc1cc(NCCCn2ccc(NC(=O)OCc3ccccc3)nc2=O)cc(OC)c1OC | . | . | . | - | . | . | .
CCOC(=O)NC(=S)Nc1ccc(C(C)(C)C)cc1Br | - | - | 50 | - | - | - | 39
Cc1ccc2nc(-c3ccc(N4C(=O)CC(N5CCC(C(N)=O)CC5)C4=O)cc3)sc2c1 (stereo not given) | - | - | 42.1 | . | - | - | 56.8
CC(Sc1ccc([N+](=O)[O-])cn1)C(=O)Nc1nccs1 (stereo not given) | - | - | - | - | - | - | .
Cc1ccc(C(=O)Cn2c(C(=O)/C=C/c3ccccc3)nc3ccccc32)cc1 | - | - | 43 | . | - | - | 33
Nc1c(-c2ccc(Cl)cc2)cnn1-c1cc(C(F)(F)F)cc(C(F)(F)F)c1 | - | - | - | - | . | - | .
O=C(Nc1ccc2c(c1)oc1ccccc12)c1ccc2c(c1)OCO2 | - | - | 40.3 | . | - | - | -
O=C(CN1C(=O)NC2(CCc3ccccc32)C1=O)Nc1ccccc1Cl (stereo not given) | - | - | - | - | . | - | .
COc1ccc(CCNC(=O)c2cccc(C(=O)NCCc3ccc(OC)cc3)n2)cc1 | - | - | - | - | . | - | .
CNc1nc(N/N=C/c2ccc([N+](=O)[O-])cc2)nc(Nc2ccccc2)n1 | - | - | - | - | - | - | .
Cc1cc(C)nc(SC2CC(=O)N(c3ccc(C)c(C)c3)C2=O)n1 (stereo not given) | - | - | - | - | - | - | .
Cc1ccc2c(C)c(C(=O)N3CCN(c4ncccn4)CC3)oc2c1C | - | - | - | - | - | - | .
CC1CCCC(=NNc2ccc3ccccc3n2)C1 (stereo not given) | . | . | . | - | . | . | .
CCCOc1ccc(CC(=O)NNC(=S)Nc2ccccc2)cc1Br | - | - | 46 | - | - | - | 27
S=C(NCc1ccco1)Nc1ccc(Cl)c(Cl)c1 | - | - | 46.0 | - | - | - | -
C[C@H]1O[C@H](O[C@H]2[C@H](O)[C@@H](O)[C@@H](O[C@H]3[C@H](O)[C@@H](O)C(O)O[C@@H]3CO)O[C@@H]2CO)[C@H](O)[C@@H](O)[C@@H]1N[C@H]1C=C(CO)[C@@H](O)[C@H](O)[C@H]1O (stereo not given in full) | - | - | - | . | - | - | .
O=C(Nc1ccc(N2CCN(C(=O)c3ccccc3)CC2)c(Cl)c1)c1ccco1 | - | - | 45 | - | - | - | 36
CC(=O)c1cccc(NC(=S)NCCCCc2ccccc2)c1 | - | - | 41.1 | - | - | - | -
Cc1csc(Nc2nc(N)c(C(=O)Nc3ccccc3)o2)n1 | - | - | 43.3 | - | - | - | -
Cc1cccc(-n2c(-c3csc(C)c3C)n[nH]c2=S)c1 | - | - | 44.4 | - | - | - | -
CC(NS(=O)(=O)c1cccc(C(=O)N(C)Cc2ccc(N3CCOCC3)cc2)c1)c1ccccc1 (stereo not given) | . | . | . | - | . | . | .
SMILES | NALP3 yeast inh | tim23-1 inh | TIM10 inh | PfHsp90 set2 | NALP1 inh | tim10-1 inh | tim10 confirm
CCOc1ccccc1N1CCN(C(=O)C2CSC3(C)CCC(=O)N23)CC1 (stereo not given) | - | - | - | - | . | - | .
COc1ccc(Br)cc1CNC(=O)Nc1cccs1 | - | - | 51 | . | - | - | 39
O=S(=O)(NCc1ccc2c(c1)OCO2)c1ccc2oc3ccccc3c2c1 | - | - | 49 | . | . | - | 35
CC(C)Cn1[nH]c2c3c(ccc2c1=O)C(=O)c1ccccc1C3=O | - | - | 58 | - | - | - | 49
COc1ccc(OC(C)C(=O)N2CCCc3ccccc32)cc1 (stereo not given) | - | - | - | - | - | - | .
CCOC(=O)CC(NS(=O)(=O)c1ccc2[nH]c(=O)sc2c1)c1ccc(C)cc1 (stereo not given) | - | - | - | - | - | - | .
Cc1ccc(-c2nc3cc(N)ccc3o2)cc1 | - | - | 41 | - | - | - | 30
CCC(O)c1nc2ccccc2n1CCc1ccccc1 (stereo not given) | - | - | - | - | - | - | .
O=C(COc1cccc(NC(=O)c2ccccc2)c1)c1ccccc1 | - | - | - | - | - | - | .
Cc1noc(C(=O)Nc2ccc3c(c2)OCO3)c1Cl | - | - | 96.9 | - | - | - | -
CCN(CC)CCN(C(=O)c1ccc(Br)s1)c1nc2cc3c(cc2s1)OCCO3 | - | - | - | - | - | - | .
O=C(/C=C/c1ccccn1)c1ccc(Br)cc1O | . | . | . | - | - | . | .
O=C(N/N=C/c1ccccc1)c1cc(=O)[nH]c2ccccc12 | - | - | - | - | - | - | .
COc1cc2c(cc1OC)C(C1C(=O)CC(C)(C)CC1=O)N(C(=O)CCl)CC2 (stereo not given) | - | - | - | - | - | - | .
O=C(Cn1ccc2ccccc2c1=O)N1CCN(c2cccc(Cl)c2)CC1 | - | - | 54 | - | - | - | -
COc1cccc(CN(C)C(=O)CSCC(=O)Nc2cc(C)on2)c1OC | - | - | - | - | . | - | .
NC(=O)CC(NC(=O)c1cccc(Br)c1)c1ccc(NCCN2CCOCC2)c([N+](=O)[O-])c1 (stereo not given) | - | - | 43 | . | . | - | -
CC(C)(C)C(=O)/C=c1\s/c(=C\c2ccc(-c3ccc([N+](=O)[O-])cc3)o2)c(=O)n1CC(=O)NC(N)=O | - | - | - | - | - | - | .
Cc1ccc(CN(c2ccc(C(=O)N3CCCC3)cc2)S(C)(=O)=O)cc1 | - | - | 44 | - | - | - | 47
CCOc1ccccc1NC(=O)CSc1nc2cc(O)ccc2c(=O)n1-c1ccc(OC)c(OC)c1 | - | - | - | - | - | - | .
COC(=O)CN1C(=O)N/C(=C/c2ccc(OC)cc2)C1=O | - | - | - | - | - | - | .
Cc1ccc(N=Cc2c(O)n(-c3nccs3)c(=O)c3ccccc23)cc1 | - | - | 41.1 | - | - | - | -
COc1ccc2[nH]c(C)c(CCNC(=S)Nc3cc(C)ccc3C)c2c1 | - | - | - | - | - | - | .
Cc1nc(NC(=O)c2ccccc2)sc1-c1csc(N)n1 | - | - | 43.9 | - | - | - | -
Cc1ccc(S(=O)(=O)N(C)C)cc1[N+](=O)[O-] | - | - | - | - | - | - | .
O=C(Nc1ccc2c(c1)oc1ccccc12)c1ccncc1 | - | - | 43.2 | - | - | - | 40.0
CCN(CC)C(=O)c1sc(NC(=O)C(C)C)c(C#N)c1C | - | - | - | - | - | - | .
